# Test results taken from PubChem BioAssay AID1347426 (Functional Genomics Laboratory (NCATS/FGL), 2020).
# Hit rate of the full screen: of about 31,000 sequences, about 1,400 (4.5%) were called active. This excerpt belongs to a sample that is enriched for actives. Unmarked numbers belong to inactive results.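 The calls were made as follows: active = median seed-adjusted z-score above 1 or below -1; inactive = the rest.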
# Assay: Novel Modifiers of Survival Motor Neuron (SMN) Protein: Gene Identification via Genome-wide siRNA Screen
# Conditions: HEK293T SMN2-luciferase reporter, siRNA knockdown, 72 h; actives lie on both sides
# Method in brief: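 Each of three siRNAs per gene is reverse-transfected (1 pmol) into reporter HEK293T cells whose luciferase output tracks SMN protein level. After 72 h culture, ONE-Glo luminescence is control-normalized, log10-transformed and MAD-standardized; Common Seed Analysis deprioritizes seed-driven hits.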
row,Sequence,median seed-adjusted z-score
1,GAACCAACCUGUCAAGUGATT against SELL,0.554
2,CAACAUUCAUGGACGGGAATT against SLC2A7,-0.0337
3,CCACGUUCACCAAGAUCUUTT against RBM38,0.0358
4,CCUCAGAGCUCAAUCAUCUTT against CD5,0.0416
5,CAGAUUGUCUGAUUCGAUUTT against TRIP11,0.333
6,CAGGAGCAGUUAGACUUAATT against DNALI1,0.699
7,CCGCAUAGCUCAUAGGAUATT against SMARCA2,-0.458
8,CCCAGUUUCUAGUCUGCUATT against SHKBP1,0.345
9,CGAACACCGGUGAGGUAUATT against SNRPD3,-2.69 (active)
10,GAACCAGGAGAGAAUAGAATT against PDGFRL,0.0203
11,GGAUACCCAAUGCAAAUUATT against MMP16,0.144
12,CGGCAGACACUGAACAUCATT against SLC6A18,0.148
13,CAACCAAGGUCAGUCUUAUTT against TFCP2L1,-0.246
14,CAGUUGUACUGGACGGCUATT against PALLD,-0.307
15,CAAACGAUCUGAAGGUGAATT against AKTIP,-0.194
16,GGAACGUGGUACUUAGUUATT against HMGCS1,0.0596
17,CCAGUGCUGUCAGUACGAUTT against LY6G5B,-1.29 (active)
18,GGAUAUUACAGCUAUUUGATT against USP10,0.182
19,CAGGUAUUCUGGUCAAUAUTT against ATL3,0.201
20,GGGUCAUCCGAGAUUCUCATT against DLG5,0.467
21,CUCCUGCAGUUGAAGGUGATT against FKBP8,-0.304
22,GGAGUGCUAGAAUCUACUATT against HEPH,-0.293
23,CAGUCCUACAGGUUCAUCATT against PIP5K1C,-0.13

row,Sequence,median seed-adjusted z-score
1,GAUGCUAUGGAAUACCAUATT against METTL4,0.244
2,AGUUACUACCUUAUCCUCATT against POU2F2,0.163
3,ACAACAUCAUGAUCCGAGATT against PIK3CD,0.00831
4,GGAUGAUGUGAACUACAAATT against PTDSS1,-0.76
5,GAACCAAGAUCAUUAUGCATT against DNAJC2,-0.0357
6,CAUUGAGACCUAUCUGCUATT against MYH11,0
7,CCUUCAUCCGGAAAUUAAATT against ZIM3,-0.02
8,AAUUCUACGAGUCCAAGUATT against GPS1,0.205
9,GCACUCAUGUCAUACUGAATT against LIPA,0.535
10,AAAGAAUCAUUGUGAAAGATT against PARVA,0.0852
11,GGACUUGGUUUUUCGUACATT against MED14,-3.22 (active)
12,GGUUCAAUGGAAAAGGGAATT against DLX6,0.0275
13,CCCGGUCACUUCUGAGAAATT against ZNF696,0.17
14,GAGGAUUACUAAUUGAUCUTT against CHM,0.743
15,CGUGGAAUACUAGAGCAAATT against ACTL6A,1.11 (active)
16,CGACAUCAUCAAUAGACGATT against AQR,-1.56 (active)
17,AUCCUUAUUUGACACGAAATT against HOXC8,-0.0285
18,CGUCGCGCCCUGUACAUAATT against GPR35,-1.46 (active)
19,CUACGAGAAUAAUUCGGAATT against THOC1,-3.04 (active)
20,UCCUCUAAAAAUUACAGUATT against TUBB2A,1.03 (active)
21,GGAACUACCAGAUCGGGAATT against MYO9B,-0.0287
22,GUGUGAUGAUAUUCGAAAATT against SGPP1,0.0859
23,CAAUCCUCAUGCUAAACCATT against SGK1,-0.659

row,Sequence,median seed-adjusted z-score
1,GGAUAUCCGCCUUCACAGATT against BAG4,0.111
2,GGAUGUGAACGGGCACAUUTT against CDC42BPG,0.153
3,GCGAGUAGAUAAUAUCGAATT against MAP3K5,-0.285
4,GUCUGUAACUGAGCAAGGATT against YWHAZ,0.721
5,CCGCUAAUGUUCAAGGACATT against UNC5B,-0.0207
6,CCGUAGCAAUAGUAGGUGUTT against UBA5,-0.105
7,GUGUAGCACUGACCAAGAATT against RCAN3,0.544
8,GAAGGAUUUUGAGCCCGAATT against LETM1,-0.491
9,CAGUGUCCCUAUGAAGGGATT against SRMS,-1.58 (active)
10,ACACCAGCCUUGCACCUGATT against NCR1,-0.26
11,CGAUGAACAUGUUAGACAUTT against AZIN1,-1.14 (active)
12,CAAUCUCCGCAAAAAUGGATT against PCMT1,0.139
13,CAGUAGUGUUGGUAGACCATT against HADH,1.11 (active)
14,CCAAGAAGAUCAGCACCUUTT against GPR26,-1.33 (active)
15,CGUGGACAGCUGCAGAAAATT against EDIL3,0
16,CCACAUCAACAGUGCCUUUTT against ACOT11,0.636
17,CCACGAGAUUUCACAAACATT against PRKD3,-0.906
18,CAUGAACCCAGUGAAGAUATT against IRF6,-1.79 (active)
19,CCCGGAUACUUCUGAAGAATT against HNRPDL,-0.68
20,CCAUGGAUGAGACUCCGUATT against PPP1R10,1.41 (active)
21,GCAAGUUGGAAGACCGGAATT against XPO5,-0.031
22,GUACUUCAGUGGAGUGAAATT against CDKL1,-0.28
23,GCAUUGACUUGGGUGAAGATT against GPR101,-0.265
